VP16 counter: inhibits Gal4-VP16 luciferase reporter, ROR gamma counter-screen; Drosophila S2 Gal4-VP16 UAS-luciferase, luminescence, 20 h; Potency, µM (highest dose often 53.6 µM), inactives show top-dose activity, negative = inhibition, most hits filed as inhibitors; 310,000 compounds, 3.5% hits;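 further: Gal4-VP16 expression switched on by copper sulfate through the metallothionein promoter; nearly all actives have a fitted effect of over 50% in size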
TDP1 inh: TDP1 (human) enzyme inhibition; recombinant TDP1, AlphaScreen DNA substrate cleavage; Q9NUW8; Potency, µM (top dose mostly 130 µM), inactives show top-dose activity change, negative = inhibition, usual class: inhibitors; 350,000 compounds, 0.28% hits; further: nearly all actives have a fitted effect of over 40% in size
Target sequence (Q9NUW8 whole entry, looked up): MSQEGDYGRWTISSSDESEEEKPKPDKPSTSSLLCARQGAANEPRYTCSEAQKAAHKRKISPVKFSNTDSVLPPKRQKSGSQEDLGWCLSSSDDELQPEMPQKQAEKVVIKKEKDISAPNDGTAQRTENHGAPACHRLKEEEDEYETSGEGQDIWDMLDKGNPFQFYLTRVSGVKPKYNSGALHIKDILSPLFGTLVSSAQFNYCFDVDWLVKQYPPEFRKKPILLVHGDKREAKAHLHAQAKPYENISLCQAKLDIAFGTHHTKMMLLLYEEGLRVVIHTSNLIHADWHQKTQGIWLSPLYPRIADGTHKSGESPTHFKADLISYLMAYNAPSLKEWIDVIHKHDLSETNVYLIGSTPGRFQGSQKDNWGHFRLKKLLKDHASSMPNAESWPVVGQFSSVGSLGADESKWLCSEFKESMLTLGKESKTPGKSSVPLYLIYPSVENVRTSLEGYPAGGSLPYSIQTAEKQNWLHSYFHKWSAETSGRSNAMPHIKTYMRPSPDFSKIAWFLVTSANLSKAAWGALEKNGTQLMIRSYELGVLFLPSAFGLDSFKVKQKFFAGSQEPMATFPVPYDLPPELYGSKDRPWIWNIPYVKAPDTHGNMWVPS
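Tdp1 1 nM final; 15 min RT w/ cpd; substrate 15 nM, 5 min; beads 10 ug/ml, 10 min; AlphaScreen read. Neg ctrl: no enzyme.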
RORg inh: inhibitors of mouse ROR gamma transcriptional activity | P51450 | Drosophila S2 Gal4-RORgamma UAS-luciferase reporter, 20 h | Potency, µM (doses to about 53.6 µM), inactives show at the top dose activity change, negative = inhibition, hits mostly inhibitors | 310,000 compounds, 5.4% hits | AID 2551; further: nearly all actives have a fitted effect of over 60% in size
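Drosophila Schneider cells stably carrying a metallothionein-driven Gal4 DBD–ROR gamma fusion and a UAS-Photinus luciferase reporter were exposed to compound for 1 hr, then induced with copper sulfate (700 uM final) for 20 hr at ambient temperature before luminescence reading.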
TDP1 cell CPT: growth inhibition of DT40 Tdp1-/-;hTDP1 cells with camptothecin (screen for TDP1 inhibitors). chicken DT40 Tdp1-/-;hTDP1 cells + 20 nM CPT, ATP luminescence, 48 h. AID 686979. Potency, µM (titrated, usually from 46.2 µM), for the others: at the highest dose activity change, negative = growth inhibition, hits mostly inhibitors. 420,000 compounds, 12% hits; further: nearly all actives have a fitted effect of over 55% in size
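Chicken DT40 Tdp1-/- cells complemented with human TDP1, 400 cells/well, exposed to compounds plus 20 nM camptothecin for at least 48 h at 37 C; viability read as ATP content by CellTiter-Glo luminescence.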
DT40 TDP1 no CPT: qHTS for Inhibitors of human tyrosyl-DNA phosphodiesterase 1 (TDP1): qHTS in cells in absence of CPT | DT40 Tdp1-/- hTDP1 cells, no CPT, ATP luminescence, 48 h | Potency, µM (doses to about 46.2 µM), for the others: at the top dose activity change, negative = growth inhibition, usual class: inhibitors | 420,000 compounds, 15% hits | AID 686978, 2013; further: nearly all actives have a fitted effect of over 55% in size
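DT40 Tdp1-/-;hTDP1 cells, no CPT (DMSO vehicle only), 400 cells/well; compounds pin-transferred; ≥48 hr, 37 °C; CellTiter-Glo 30 min RT dark, luminescence read.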
* = called active by the depositor; ? = inconclusive; . = no result shown; [ ] = dose if it differs, or a comment. Hits are enriched below; roughly 19% of the tested compounds scored in any of these assays. The call rests on the fitted dose curve; in most records, active means well fitted curve in the direction sought with a large enough effect; inconclusive means small, poorly fitted or top-dose-only effect, or another doubt; inactive means no such curve, though single readings can be large; an effect the other way counts as inactive or inconclusive. On the % scale 0 is the no-effect control and ±100 the full control effect; potency means the concentration at half of the fitted maximal effect.

SMILES	VP16 counter	TDP1 inh	RORg inh	TDP1 cell CPT	DT40 TDP1 no CPT
CCN(CC)CCN1CCN(c2cncc(-c3cccc(N)c3)n2)CC1	.	.	.	-18%	-26%
CCN(CC)CCCNc1ccc(-c2nnc(-c3ccc(OCC(C)C)cc3)o2)cn1	-6%	.	1%	2.9µM*	2.9µM*
Cc1ccc2c(Cl)c(C)c(N3CCCCC3)nc2n1	?	0%	4µM*	?	?
CC(C)NC(=O)Nc1cccc2c1O[C@H](CN(C)S(=O)(=O)c1ccc(F)cc1)[C@@H](C)CN([C@H](C)CO)C2=O	.	1%	.	16µM*	-28%
CCN(CC)c1ncnc2c1cnn2Cc1ccc(C)cc1	-9%	.	14%	?	12µM*
O=C(c1ccc(Cl)cc1)N1CCC2CC1c1cc(-c3ccccc3)ccc12 (stereo not drawn)	.	.	.	16µM*	-23%
CCc1nc2c(OCc3ccccc3C)cccn2c1N(C)C(=O)c1ccc(C)cc1	.	.	.	18µM*	16µM*
Cc1ccc(CN2CC(C(=O)NCCCn3nc(C)cc3C)CC2=O)cc1 (stereo not drawn)	.	.	.	-12%	-4%
O=C(/C=C/c1ccc(O)c(O)c1)OC(Cc1ccc(O)c(O)c1)C(=O)O (stereo not drawn)	-10%	.	-20%	-5%	3%
CC(=O)c1ccc(S(=O)(=O)N2CCn3cccc3C2c2ccc(C)cc2)cc1 (stereo not drawn)	.	0%	.	21µM*	?
COc1ccc(NC2SC(=O)N(CC(=O)O)C2=O)cc1 (stereo not drawn)	7%	2%	-12%	-19%	-23%
Cc1cc(C)c2cc(C#N)c(NCCCN)nc2c1	.	.	.	?	21µM*
COc1ccccc1-c1csc(C(C)(NC(C)=O)c2ccccc2)n1 (stereo not drawn)	.	.	.	16µM*	?
Cc1ccc2c(n1)sc1c(-c3ccc(Br)cc3)c(C#N)c(N)nc12	-4%	-2%	19%	?	18µM*
C/C=C/Cn1c(SCc2ccccc2)nc2c1c(=O)[nH]c(=O)n2C	11%	1%	0%	21µM*	?
COC(=O)c1ccc2c(=O)n(CCCCCC(=O)N3CCN(c4ccc(F)cc4)CC3)c(=O)[nH]c2c1	-1%	5%	29%	16µM*	12µM*
CCN(c1ccccc1)S(=O)(=O)c1cc(C(=O)Nc2cccc(Cl)c2)ccc1F	-19%	0%	14%	?	?
COc1cc2ccccc2cc1C(=O)Nc1cccc(-c2nc3cc(C)c(C)cc3o2)c1	.	1%[12.3 µM]	.	?	15µM*
CC(C)(C)c1ccc(COC(=O)CNC(=O)CNC(=O)Cc2ccccc2)cc1	3%	-4%	9%	-17%	-8%
CCOc1ccc(NC(=O)CSc2nc3ccccc3nc2N2CCCC2)cc1	-5%	.	-20%	?	16µM*
CCOC(=O)/C=C1\CN(Cc2cc(OC)c(OC)c(OC)c2)S(=O)(=O)c2ccccc21	?	.	?	10µM*	6.5µM*
Clc1ccc(CN2CCc3c([nH]c4ccccc34)C2)cc1Cl	-23%	.	-12%	?	15µM*
C/C(=N\NC(=S)Nc1cc(S(=O)(=O)N2CCOCC2)ccc1Cl)c1ccccc1F	6.3µM*	9%	1.1µM*	3.3µM*	2.3µM*
CC1C/C(=C/c2ccccn2)C(=O)/C(=C/c2ccccn2)C1 (stereo not drawn)	1.4µM*	0%	2.8µM*	0.52µM*	0.52µM*
Cc1ccccc1NC(=O)C1CC(=O)OC12CCOC(C)(C)C2 (stereo not drawn)	-2%	3%	-26%	14%	3%
SMILES	VP16 counter	TDP1 inh	RORg inh	TDP1 cell CPT	DT40 TDP1 no CPT
c1ccc2c(c1)ccc1ncccc12	-4%	2%	-11%	-21%	-18%
CCOc1ccc(-c2[nH]nc3c2C(c2ccc4c(c2)OCO4)C(C#N)=C(N)O3)cc1OC (stereo not drawn)	6%	8%	14%	-17%	-16%
Cc1csc(NC(=O)CSc2nccn2Cc2ccco2)n1	-7%	4%	37%	15%	13%
Cc1ccc(C(=O)/C=C/Nc2ccccc2C(N)=O)o1	11%	-1%	-29%	-5%	-5%
Cc1ccc(-n2c(-c3cc(-c4ccco4)[nH]n3)n[nH]c2=S)c(Br)c1	-4%	6%	8.9µM*	10%	-3%
Cc1ccc(CSCc2nc3ccccc3[nH]2)cc1	-8%	-2%	13%	29µM*	21µM*
COc1ccc(NC(=O)CNC(=O)N2CC(=O)Nc3ccccc32)cc1OC	-5%	4%	-9%	8%	-13%
OC(c1ccc(F)c(F)c1)c1nc(-c2cnc3ccccc3c2)cs1 (stereo not drawn)	.	.	.	?	21µM*
COC(=O)c1cccc(NC(=O)/C(=C\c2ccco2)NC(=O)c2ccco2)c1	.	.	.	-3%	-4%
CN(CCOc1ccccc1)C(=O)c1cc(S(=O)(=O)N2CCCCC2)ccc1Cl	.	1%	.	?	?
Cc1ccc(NC(=O)Cn2c(-c3ccc4c(c3)OCO4)cn(-c3ccccc3)c2=O)cc1C	.	0%	.	-4%	-13%
COc1ccc(S(=O)(=O)Nc2ccc3c(c2)n(C)c(=O)n3C)cc1	-8%	-5%	37%	1%	-9%
CC1=C(C(=O)N2CCOCC2)CC(CC(=O)NCc2cccs2)C(=O)N1Cc1ccccc1 (stereo not drawn)	.	.	.	-1%	14%
CCCCCn1cc2c(c1-c1ccccc1Br)c(=O)n(C)c(=O)n2C	.	5%	.	12µM*	12µM*
Cc1ccc(-c2nc(-c3ccccn3)no2)cc1	2µM*	4%	0.89µM*	7.3µM*	8.2µM*
CS(=O)(=O)N(CC(=O)Nc1ccccc1-c1ccccc1)c1cccc(F)c1	8%	2%	-4%	-6%	-19%
Cc1cc(C)cc(N(CC(=O)NCCc2ccc(Cl)cc2)S(=O)(=O)c2c(C)noc2C)c1	.	5%	.	-3%	1%
